Reference: PubChem BioAssay (EPA / NIEHS)
Inconclusive results are not listed. More than one record can exist for a structure, and the calls need not agree. Active and inactive are the calls of the source. Rule for the calls, unless noted: active = hit-call score of the fitted dose curve at least 0.9, where 1 is the maximum; inactive = score below 0.9.

Assays:
[1] = read-out: E-selectin (Homo sapiens) (UniProt P16581); experiment: BSK_SAg_Eselectin: BioMAP Diversity Plus: SAg Assay for Eselectin Biomarker Activity (AID 2283091); settings: primary human HUVEC with PBMC; actives raise or lower the signal
How it was run: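 HUVEC co-cultured with PBMC, compound dosed then read at 24 h; E-selectin measured by ELISA. Activity fitted bidirectionally against DMSO as negative control and baseline.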

[2] = read-out: Monokine induced gamma interferon (MIG), CXCL9 (gene 4283); experiment: BSK_SAg_MIG: BioMAP Diversity Plus: SAg Assay for Monokine induced gamma interferon (MIG) Biomarker Activity (AID 2283092); settings: primary human HUVEC with PBMC; actives raise or lower the signal
How it was run: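 HUVEC plus human PBMC co-culture, chemicals dosed and MIG (CXCL9) quantified by ELISA at 24 h. Bidirectional curve fitting against DMSO as negative control and baseline, so both gain and loss of signal count as activity.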

[3] = BSK_SAg_PBMCCytotoxicity: PBMC Cytotoxicity Assessment in the BioMAP Diversity Plus: SAg Assay (AID 2283093); settings: primary human HUVEC with PBMC;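 note: fitted both ways against DMSO so a hit may be loss or gain of signal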;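 for AC50: PBMC superantigen activated with SEB plus TSST-1 one hour after compound addition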
How it was run: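 PBMC viability by Alamar Blue reduction, fluorescence read at 546/580 nm after 6 h dye exposure. Cells were dosed 1 h before SEB plus TSST-1 activation (20 ng/mL final each), then held 90 h; endothelial/PBMC human co-culture.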

[4] = read-out: Interleukin-8 (IL8), CXCL8 (gene 3576); experiment: BSK_SAg_IL8: BioMAP Diversity Plus: SAg Assay for Interleukin-8 (IL8) Biomarker Activity (AID 2283094); settings: primary human HUVEC with PBMC; actives raise or lower the signal
How it was run: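 ELISA readout of IL-8 from a superantigen-activated endothelial/PBMC primary human co-culture, taken 24 h post-dosing and fitted in both directions against DMSO; parallel SRB total-protein staining flags overt cytotoxicity.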

[5] = BSK_SAg_Proliferation: Cell Proliferation Assessment in the BioMAP Diversity Plus: SAg Assay (AID 2283095); settings: primary human HUVEC with PBMC;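 note: relative cell number as total protein by SRB absorbance in sub-confluent culture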
How it was run: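 Relative cell number in the endothelial cell/PBMC co-culture was quantified at 96 h by SRB staining (0.1% SRB, 10% TCA fixation, read at 560 nm). Curves were fitted in both directions relative to DMSO baseline.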

[6] = BSK_SAg_SRB: Viability Assessment in the BioMAP Diversity Plus: SAg Assay (AID 2283096); settings: primary human HUVEC with PBMC;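 note: cells read one day after compound addition; hits may be either gain or loss of signal compared with DMSO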
How it was run: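 Compounds were added to a human vascular co-culture of umbilical vein endothelium and PBMC. After 24 h, parallel cultures were fixed with 10% TCA, stained with 0.1% sulforhodamine B and read at 560 nm. Gain or loss of signal was fitted relative to DMSO.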

[7] = target: human CYP19A1, CYP19A1 (gene 1588) (UniProt P11511); experiment: NVS_ADME_hCYP19A1: NovaScreen (NVS) CYP450-related Enzyme Activity (ADME) Assay for human CYP19A1 (AID 2283098; active = hit-call score of the fitted dose curve at least 0.9, where 1 is the maximum;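 for AC50: potency for inhibitors seen as loss of fluorescent enzyme signal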)
Description: (§1) NVS_ADME_hCYP19A1 is a biochemical, single-readout assay that uses extracted gene-proteins in a cell-free assay. Measurements were taken 0.5 hour after chemical dosing in a 384-well plate.NVS_ADME_hCYP19A1 is one of one assay component(s) measured or calculated from the NVS_ADME_hCYP19A1 assay. It is designed to make measurements of enzyme activity, a form of enzyme reporter, as detected with fluorescence intensity signals by Fluorescence technology.Data from the assay component NVS_ADME_hCYP19A1 was analyzed into 1 assay endpoint. This assay endpoint, NVS_ADME_hCYP19A1, was analyzed in the positive analysis fitting direction relative to Acetonitrile as the negative control and baseline of activity. Using a type of enzyme reporter, loss-of-signal activity can be used to understand changes in the enzymatic activity as they relate to the gene CYP19A1. Furthermore, this assay endpoint can be referred to as a primary readout, because this assay has produced multiple assay endpoints where this one serves a enzymatic activity function. To generalize the intended target to other relatable targets, this assay endpoint is annotated to the cyp intended target family, where the subfamily is steroidogenesis-related.
Binding assays used specific radioligands (tritiated, iodinated) with non-radioactive competitive displacement ligands in agonist or antagonist protocols (as indicated) and various reference compounds and inhibitors to titrate specific binding to receptors and transporters. Most enzyme assays (CYPs, kinases, phosphatases, proteases, HDACs) used recombinant protein and specific substrates (fluorescence mostly, some colorimetric and radioactive) and inhibitors, followed by a biochemical separation of substrate and product. All assays for the biochemical HTS were initially run in duplicate at a single concentration (10 uM for CYP450 assays and 25 uM for all others). […] Each assay was run with positive and negative controls, and concurrent controls on every plate. The follow-up (secondary) screen tested active chemical-pairs in concentration series, as well as a few additional assays not tested in the primary screen, some selected negative inactives, and several cases re-run in the concentration series for confirmatory purposes.

[8] = target: human CYP2B6, CYP2B6 (gene 1555) (UniProt P20813); experiment: NVS_ADME_hCYP2B6: NovaScreen (NVS) CYP450-related Enzyme Activity (ADME) Assay for human CYP2B6 (AID 2283101; active = hit-call score of the fitted dose curve at least 0.9, where 1 is the maximum)
How it was run: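 Recombinant human CYP2B6 with fluorogenic substrate, read by fluorescence intensity 1 h after dosing. Primary screen in duplicate at 10 uM, actives followed in concentration series; signal loss relative to acetonitrile control.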

[9] = target: human CYP2A6, CYP2A6 (gene 1548) (UniProt P11509); experiment: NVS_ADME_hCYP2A6: NovaScreen (NVS) CYP450-related Enzyme Activity (ADME) Assay for human CYP2A6 (AID 2283099; active = hit-call score of the fitted dose curve at least 0.9, where 1 is the maximum)
Description: as §1, with “NVS_ADME_hCYP2A6” for “NVS_ADME_hCYP19A1”, “gene-proteins from insect cells” for “gene-proteins”, “96-well plate.NVS_ADME_hCYP2A6” for “384-well plate.NVS_ADME_hCYP19A1”, “NVS_ADME_hCYP2A6,” for “NVS_ADME_hCYP19A1,”, “CYP2A6.” for “CYP19A1.”, “xenobiotic metabolism.” for “steroidogenesis-related.”
Binding assays used specific radioligands (tritiated, iodinated) with non-radioactive competitive displacement ligands in agonist or antagonist protocols (as indicated) and various reference compounds and inhibitors to titrate specific binding to receptors and transporters. Most enzyme assays (CYPs, kinases, phosphatases, proteases, HDACs) used recombinant protein and specific substrates (fluorescence mostly, some colorimetric and radioactive) and inhibitors, followed by a biochemical separation of substrate and product. All assays for the biochemical HTS were initially run in duplicate at a single concentration (10 uM for CYP450 assays and 25 uM for all others). Assay-chemical combinations meeting a pre-defined threshold (e.g., 30% inhibition and other criteria defined below) were then run in singleton concentration-response format with maximum concentration of 20 uM for CYPs and 50 uM for all others. Each assay was run with positive and negative controls, and concurrent controls on every plate. The follow-up (secondary) screen tested active chemical-pairs in concentration series, as well as a few additional assays not tested in the primary screen, some selected negative inactives, and several cases re-run in the concentration series for confirmatory purposes.

[10] = target: human CYP1A1, CYP1A1 (gene 1543) (UniProt P04798); experiment: NVS_ADME_hCYP1A1: NovaScreen (NVS) CYP450-related Enzyme Activity (ADME) Assay for human CYP1A1 (AID 2283100; active = hit-call score of the fitted dose curve at least 0.9, where 1 is the maximum)
How it was run: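 Cell-free fluorescence assay of recombinant human CYP1A1 activity with a specific substrate, read 1 h after dosing. Compounds were screened in duplicate at 10 uM, then hits tested in concentration-response up to 20 uM; acetonitrile served as baseline.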

Measured: AC50

Chain of E-selectin (Homo sapiens) (P16581 whole entry, looked up): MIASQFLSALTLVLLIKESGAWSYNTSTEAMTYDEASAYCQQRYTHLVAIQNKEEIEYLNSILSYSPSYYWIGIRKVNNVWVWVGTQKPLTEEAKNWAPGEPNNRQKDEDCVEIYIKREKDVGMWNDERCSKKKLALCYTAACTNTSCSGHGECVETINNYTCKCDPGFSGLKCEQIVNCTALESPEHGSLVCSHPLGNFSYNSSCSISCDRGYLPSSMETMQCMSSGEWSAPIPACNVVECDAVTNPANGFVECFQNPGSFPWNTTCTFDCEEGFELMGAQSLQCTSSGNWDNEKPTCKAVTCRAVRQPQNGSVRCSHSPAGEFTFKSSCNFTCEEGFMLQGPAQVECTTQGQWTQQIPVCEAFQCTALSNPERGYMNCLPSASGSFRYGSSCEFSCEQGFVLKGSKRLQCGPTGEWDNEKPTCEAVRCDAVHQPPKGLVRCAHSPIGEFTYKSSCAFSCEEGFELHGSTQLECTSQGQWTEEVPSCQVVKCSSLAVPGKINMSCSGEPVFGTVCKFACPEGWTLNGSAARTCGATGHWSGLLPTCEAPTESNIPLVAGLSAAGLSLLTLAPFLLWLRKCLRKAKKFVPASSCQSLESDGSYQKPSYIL
Chain of human CYP19A1, CYP19A1 (gene 1588) (P11511 whole entry, looked up): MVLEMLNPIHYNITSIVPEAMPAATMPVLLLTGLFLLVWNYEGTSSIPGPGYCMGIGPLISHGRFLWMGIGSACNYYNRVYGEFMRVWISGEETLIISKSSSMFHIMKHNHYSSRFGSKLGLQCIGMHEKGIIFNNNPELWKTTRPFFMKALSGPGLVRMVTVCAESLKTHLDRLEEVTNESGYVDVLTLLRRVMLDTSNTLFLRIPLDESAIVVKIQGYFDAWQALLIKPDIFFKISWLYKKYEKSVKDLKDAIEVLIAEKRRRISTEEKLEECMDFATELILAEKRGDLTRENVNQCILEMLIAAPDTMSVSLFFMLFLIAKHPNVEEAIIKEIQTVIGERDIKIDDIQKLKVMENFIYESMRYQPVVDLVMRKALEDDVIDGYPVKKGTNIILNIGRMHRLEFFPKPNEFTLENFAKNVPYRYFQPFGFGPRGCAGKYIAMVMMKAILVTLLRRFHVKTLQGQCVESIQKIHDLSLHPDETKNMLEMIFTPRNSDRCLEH
Chain of human CYP1A1, CYP1A1 (gene 1543) (P04798 whole entry, looked up): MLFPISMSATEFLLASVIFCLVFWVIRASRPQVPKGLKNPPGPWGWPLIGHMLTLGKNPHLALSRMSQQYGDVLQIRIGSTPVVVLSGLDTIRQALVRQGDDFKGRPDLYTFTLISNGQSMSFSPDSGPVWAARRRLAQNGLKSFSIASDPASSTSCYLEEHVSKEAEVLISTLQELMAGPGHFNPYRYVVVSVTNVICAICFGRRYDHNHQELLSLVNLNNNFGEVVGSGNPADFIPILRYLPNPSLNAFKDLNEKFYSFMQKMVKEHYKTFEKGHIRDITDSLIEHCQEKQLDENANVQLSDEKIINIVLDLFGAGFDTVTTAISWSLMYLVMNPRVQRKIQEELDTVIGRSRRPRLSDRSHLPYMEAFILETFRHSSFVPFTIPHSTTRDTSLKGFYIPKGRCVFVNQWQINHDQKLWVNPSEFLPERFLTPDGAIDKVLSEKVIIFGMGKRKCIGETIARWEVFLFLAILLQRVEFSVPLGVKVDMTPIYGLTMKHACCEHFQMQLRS
Chain of human CYP2B6, CYP2B6 (gene 1555) (P20813 whole entry, looked up): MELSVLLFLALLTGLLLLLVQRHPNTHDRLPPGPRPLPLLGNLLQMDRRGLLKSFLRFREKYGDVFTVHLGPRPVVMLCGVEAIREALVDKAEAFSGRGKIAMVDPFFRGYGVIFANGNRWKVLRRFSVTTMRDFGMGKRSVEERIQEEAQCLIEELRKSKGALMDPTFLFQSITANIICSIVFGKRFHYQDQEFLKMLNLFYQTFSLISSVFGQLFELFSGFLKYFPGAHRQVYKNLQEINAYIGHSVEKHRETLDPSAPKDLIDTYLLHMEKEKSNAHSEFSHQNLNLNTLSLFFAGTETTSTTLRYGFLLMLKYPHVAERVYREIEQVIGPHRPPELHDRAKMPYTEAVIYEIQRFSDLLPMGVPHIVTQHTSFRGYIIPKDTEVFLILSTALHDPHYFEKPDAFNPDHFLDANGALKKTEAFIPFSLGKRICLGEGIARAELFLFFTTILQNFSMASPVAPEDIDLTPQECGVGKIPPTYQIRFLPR
Chain of human CYP2A6, CYP2A6 (gene 1548) (P11509 whole entry, looked up): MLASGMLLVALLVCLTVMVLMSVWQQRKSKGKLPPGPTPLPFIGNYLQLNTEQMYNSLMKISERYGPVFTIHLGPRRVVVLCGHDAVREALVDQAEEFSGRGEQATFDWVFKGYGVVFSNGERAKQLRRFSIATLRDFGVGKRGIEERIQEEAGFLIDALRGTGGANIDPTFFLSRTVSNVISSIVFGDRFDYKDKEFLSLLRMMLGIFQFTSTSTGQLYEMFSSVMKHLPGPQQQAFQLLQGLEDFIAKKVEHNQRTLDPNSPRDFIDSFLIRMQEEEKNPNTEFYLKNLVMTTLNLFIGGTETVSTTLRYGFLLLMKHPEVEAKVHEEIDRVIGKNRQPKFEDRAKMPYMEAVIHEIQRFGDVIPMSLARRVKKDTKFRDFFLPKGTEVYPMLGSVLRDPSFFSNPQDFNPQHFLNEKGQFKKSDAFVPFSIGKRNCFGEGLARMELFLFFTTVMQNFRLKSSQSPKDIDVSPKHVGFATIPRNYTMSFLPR

CN1C(=O)N(c2ccccc2Br)Cc2cnc(Nc3ccc4c(c3)OCC(CO)O4)nc21 (centres undefined)
active: [1] 1.37 µM | [2] 2.89 µM | [3] 1.87 µM | [4] 1.62 µM | [5] 1.52 µM

O=C=NCCCCCCN=C=O
active: [5] 15.8 µM
inactive: [1] | [2] | [3] | [4] | [6]

CC1=CC(=O)/C(=C(/C)O)C(=O)O1
inactive: [1] | [2] | [4] | [5] | [6] | [7]

Cc1cc(F)ccc1-c1cc(N2CC[C@@H](O)[C@H]2CO)ncc1N(C)C(=O)C(C)(C)c1cc(C(F)(F)F)cc(C(F)(F)F)c1
active: [1] 10.2 µM | [2] 13.1 µM | [4] 7.96 µM | [5] 5.7 µM | [6] 10.8 µM

c1ccc(C[n+]2cccc3ccccc32)cc1
inactive: [1] | [2] | [4] | [5] | [6]

O=C(Nc1ccc(Cl)cc1)Nc1ccc(Cl)c(Cl)c1
active: [1] 2.6 µM | [2] 2.11 µM | [4] 2.29 µM | [5] 1.79 µM

CCCCCCCCCCCO
active: [5] 33.6 µM
inactive: [1] | [2] | [4]

OC12N=C(c3ccccc3)SC1Cc1cc(Cl)ccc12 (centres undefined)
active: [5] 25.4 µM | [8] 3.9 µM
inactive: [1] | [2] | [4]

Clc1ccccc1C(c1ccccc1)(c1ccccc1)n1ccnc1
active: [1] 14 µM | [2] 35.1 µM | [4] 11.6 µM | [5] 9.32 µM | [6] 24.4 µM | [10] 2.68 µM
inactive: [9]

CO[C@H]1/C=C/O[C@@]2(C)Oc3c(C)c(O)c4c(O)c(c(/C=N/N5CCN(C)CC5)c(O)c4c3C2=O)NC(=O)/C(C)=C\C=C\[C@H](C)[C@H](O)[C@@H](C)[C@@H](O)[C@@H](C)[C@H](OC(C)=O)[C@@H]1C
active: [5] 17.6 µM
inactive: [1] | [2] | [4] | [6]

CCCCCCCCCCCCO
active: [1] 31.7 µM | [2] 36.3 µM | [4] 19.8 µM | [5] 30.1 µM | [6] 31.3 µM

CC(=O)N1CCN(c2ccc(OC[C@H]3CO[C@](Cn4ccnc4)(c4ccc(Cl)cc4Cl)O3)cc2)CC1
active: [1] 32.4 µM | [2] 37.7 µM | [4] 26.5 µM | [5] 22.8 µM

Clc1cc(Cl)c2c(c1)N=C1CCCCCN1C2
inactive: [1] | [2] | [4] | [5] | [6]
active: [10] 0.764 µM

O=C(O)Cc1cc(I)c(Oc2ccc(O)c(I)c2)c(I)c1
active: [1] 20 µM | [5] 11.8 µM
inactive: [2] | [4] | [7]

C[C@]12CC[C@@H]3c4ccc(O)cc4CC[C@H]3[C@@H]1CCC2=O
inactive: [1] | [2] | [4] | [5] | [6]

COCC(C)OCC(C)OCC(C)O (centres undefined)
inactive: [1] | [2] | [4] | [5] | [6]

O=C1CCC(C2CCCCC2)CC1
active: [7] 11.6 µM
inactive: [1] | [2] | [4] | [5] | [6] | [7]

CC(O)CC(C)(C)O (centres undefined)
inactive: [1] | [2] | [4] | [5] | [6]

CCCCOC(=O)c1ccc(O)cc1
inactive: [1] | [2] | [4] | [5]
active: [8] 4.55 µM
